Assay results published in PubChem BioAssay AID463173 (ICCB-Longwood Screening Facility, Harvard Medical School, 2010).
Hit rate of the full screen: of about 52,000 compounds, about 1,700 (3.3%) were called active. Only a selection was taken, and actives are over-represented in it overall. A number with no mark means an inactive call. Cut-off read from the data, not from the text of the source: active = survival mostly below about 52% (no sharp cut-off); inactive = mostly above about 56%.

These compounds were tested on Wild type (assay: S. aureus survival, RN4220 and DeltatarO strains – OD600, teichoic acid synthesis inhibitors, primary screen (AID 463173)). Conditions: S. aureus RN4220 wild type/DeltatarO growth, OD600, 18 h, stronger effect = lower value, screened at 18.75 µg/mL (by protocol).
With `Cc1ccc(C(NC(=O)Cc2cccs2)C(=O)Nc2ccc(C(C)C)cc2)cc1` (stereo unspecified) the survival was 82%.
`CCOc1ccc(CCNC(=O)CS(=O)(=O)Cc2nc(-c3cccc(Cl)c3)oc2C)cc1` showed a survival of 82%.
`Cc1ccc2nc(N3CCN(c4ccccc4F)CC3)c3nnnn3c2c1` gave a survival of 76%.
`CCOC(=O)CNC(=O)CSc1cn(CC(=O)N2CCCCCC2)c2ccccc12` was tested, and the survival was 99%.
With `CC(=O)Nc1ccc(Nc2c3c(c(C#N)c4nc5ccccc5n24)CCC3)cc1` the survival was 100%.
In the case of `CCSc1nsc(NC(=O)Nc2cccc(OC)c2)n1`, the survival was 95%.
Work on `COc1ccc(CNC(=O)c2cc3cc4ccc(C)cc4nc3o2)cc1` yielded a survival of 88%.
Compound `COc1ccc(C2=Nc3ccccc3N(CC(=O)Nc3cccc(C(C)=O)c3)C(=O)C2)cc1` has a survival of 136%.
`Cn1c(C(=O)NCc2ccc(F)cc2)cc2cc(S(=O)(=O)N3CCCCC3)ccc21` showed a survival of 131%.
Work on `Cc1cccc(NC(=O)c2ccc3c(c2)CCN3S(=O)(=O)c2ccccc2)c1C` yielded a survival of 84%.
Work on `COC(=O)c1ccc(NC(=O)NC(C)c2c(-n3cccc3)sc(C)c2C)cc1` (stereo unspecified) yielded a survival of 89%.
With `O=C(NCCc1ccccc1)c1ccc2nc(CCc3ccccc3)oc2c1` the survival was 0% (active).
For `CCCS(=O)(=O)c1ncc(Cl)c(C(=O)Nc2scc(-c3ccccc3)c2C(=O)OCC)n1`, the survival was 4% (active).
Compound `Cc1ccc(CNC(=O)Nc2cc(C(=O)NCc3cccc(F)c3)ccc2N2CCCC2)cc1` has a survival of 128%.
Work on `COc1ccc(-c2nc(SCC(=O)Nc3ccc4c(c3)OCCO4)c(-c3ccc(F)cc3)[nH]2)cc1OC` yielded a survival of 62%.
`CN(C(=O)c1cc2c(Cl)nc3ccccc3c2s1)c1cccc(C(F)(F)F)c1` gave a survival of 80%.
`COc1ccc(-n2nc3cc(C)c(NC(=O)COc4cccc(C)c4)cc3n2)cc1` showed a survival of 78%.
In the case of `Cc1cc(C)cc(Nc2nc3ccccc3nc2-n2nc(C)cc2C)c1`, the survival was 8% (active).
With `CCOC(=O)N1CCN(Cc2nc3cc(NC(=O)c4ccc(OC)cc4)ccc3n2C(C)C)CC1` the survival was 89%.
With `O=C(NC1CCCCC1)c1ccc(Cn2c(SCc3ccc(F)cc3)nc3cccnc32)cc1` the survival was 0% (active).
With `Cc1ccc(-c2n[nH]c3c2C(c2cccc(O)c2)N(c2ccc(C(=O)O)cc2)C3=O)cc1` (stereo unspecified) the survival was 98%.
`Cc1cccc(-c2noc(CN(C(=O)COc3ccc(C(C)C)cc3)C(C)C)n2)c1` was tested, and the survival was 3% (active).
`CN(C)c1ccc(CNC(=O)C2CCN(c3nc4ccccc4[nH]3)CC2)cc1` was tested, and the survival was 45%.
In the case of `Cc1cccc(Cn2c(-c3cccc(Br)c3)nc3ccccc32)c1`, the survival was 124%.
In the case of `Cc1ccc(S(=O)(=O)c2nc(-c3ccco3)oc2SC(C)C)cc1`, the survival was 49%.
`CCOC(=O)CC(NC(=O)Cn1nnc(-c2ccc(C(F)(F)F)cc2)n1)c1ccc(C)cc1` (stereo unspecified) gave a survival of 87%.
With `CCOC(=O)c1[nH]c2c(c1Cc1ccccc1C)C(=O)CC(c1ccccc1)C2` (stereo unspecified) the survival was 95%.
With `CCN(C(=O)/C=C/c1cc(OC)c(OC)c(OC)c1)C1CCCCC1` the survival was 107%.
With `CCOc1ccc(-c2cc(C(=O)NCCc3ccccc3)c3c(-c4ccc(C)cc4)[nH]nc3n2)cc1` the survival was 128%.
`Cc1cccc(-c2nc(N3CCN(c4ccc(F)cc4)CC3)c3ccccc3n2)c1` showed a survival of 64%.
Compound `COc1ccccc1NC(=O)Cn1nnc(C(=O)Nc2ccccc2Br)c1N` has a survival of 85%.
`CCOc1ccc(C2=C(C(=O)CC)Sc3nncn3N2C(=O)CC)cc1` was tested, and the survival was -1% (active).
`CCCn1c(N2CCN(C(=O)Nc3ccc(OC)cc3)CC2)nc2ccccc21` showed a survival of 94%.
`CCCc1oc(C(=O)O)cc1CN1CCOCC1` showed a survival of 117%.
Work on `COc1cccc(-c2cc(C(=O)Nc3cc(OC)c(OC)c(OC)c3)on2)c1` yielded a survival of 69%.
`Cc1cc(C)c(NS(=O)(=O)c2ccc3c(c2)NC(=O)CCS3)c(C)c1` gave a survival of 60%.
With `O=C(Cn1c(=O)n(Cc2ccccc2)c(=O)c2sc3ccccc3c21)NCc1ccccc1Cl` the survival was 125%.
`CCN(CC)c1ccc(C2Nc3ccccc3-c3cc(C)nn32)cc1` (stereo unspecified) was tested, and the survival was -1% (active).
With `COc1ccccc1OCCSc1nc(-c2ccc(C(C)(C)C)cc2)nc2cc(=O)[nH]n12` the survival was 22%.
Work on `COc1ccc(C2c3c(n(C)c4ccccc34)C(=O)N2CC(=O)Nc2cccc(F)c2)cc1` (stereo unspecified) yielded a survival of 85%.
Compound `Cc1ccc(-c2cnc(NC(=O)CCC(=O)N3CCCCC3)n2C)cc1` has a survival of 110%.
In the case of `CCOC(=O)c1ccc(N2C(=O)c3[nH]nc(-c4ccc(OC)cc4)c3C2c2ccc(C)cc2)cc1` (stereo unspecified), the survival was 89%.
With `CCOC(=O)c1ccccc1NC(=O)Cn1c(=O)n(-c2ccc(CC)cc2)c(=O)c2c(C)c(C(=O)N(C)C)sc21` the survival was -2% (active).
With `COc1ccc(NC(=O)NCCc2c(C)nn(C)c2C)c(OC)c1` the survival was 57%.
With `O=C(CCCSc1nc(-c2ccco2)cc(C(F)(F)F)n1)NCC1CCCO1` (stereo unspecified) the survival was 108%.
`Cc1ccc(-c2nc3ccccn3c2Nc2ccccc2C)s1` was tested, and the survival was 11% (active).
Compound `O=C(Nc1ccc(OCc2cc(=O)n3c4c(sc3n2)CCCC4)cc1)c1cccc(F)c1` has a survival of 78%.
For `COc1ccc(Cn2ccc3nc(C)c(C(=O)Nc4ccc(OC)cc4OC)cc3c2=O)cc1`, the survival was 0% (active).
With `COc1cc(C(=O)Nc2ccc(OCc3cc(=O)n4ccc(C)cc4n3)cc2)cc(OC)c1OC` the survival was 0% (active).
In the case of `O=C(NCC(c1ccco1)S(=O)(=O)c1ccc(Cl)cc1)c1ccc(C(F)(F)F)cc1` (stereo unspecified), the survival was -1% (active).
For `CC(C)Oc1ccc(CNC(=O)Cc2ccc(NC(=O)N3CCSc4ncccc43)cc2)cc1`, the survival was 73%.
`CCS(=O)(=O)N1CCC(NC(=O)c2ccccc2Cl)CC1` showed a survival of 127%.
`CCOc1ccc(S(=O)(=O)NCC(c2ccc(N(C)C)cc2)N2CCc3ccccc32)cc1` (stereo unspecified) gave a survival of 22%.
`Cc1cccc(OCCCCn2c(C3CC(=O)N(c4ccc(C)cc4C)C3)nc3ccccc32)c1` (stereo unspecified) was tested, and the survival was 18%.
`Cc1cccc(N2CCN(c3cc(C)nc4c(-c5ccc(Cl)cc5)c(C)nn34)CC2C)c1` (stereo unspecified) was tested, and the survival was 74%.
In the case of `Cc1ccccc1OCCCCn1c(CCNC(=O)C(C)(C)C)nc2ccccc21`, the survival was 65%.
In the case of `O=C(CSc1n[nH]c(-c2ccc(F)cc2)n1)N1CCN(c2ccc(F)cc2)CC1`, the survival was -6% (active).
With `Cc1ccc(-c2nnc3c4ccccc4c(-c4ccccc4)nn23)cc1` the survival was 123%.
In the case of `COc1ccc(NC(=O)Cn2c(=O)n(-c3cccc(C)c3)c(=O)c3c2c2cc(C)ccc2n3C)cc1Cl`, the survival was 86%.
For `O=C(NCCc1ccc(Cl)cc1)C1CCN(c2ncnc3c2nc2n3CCCCC2)CC1`, the survival was 80%.
In the case of `COc1ccc(-c2nnc(SCC#N)o2)cc1`, the survival was 106%.
With `COc1ccc(NS(=O)(=O)c2ccc3[nH]c4c(c3c2)CCCCCC4)cc1` the survival was -4% (active).
Work on `N#Cc1ccccc1NC(=O)C(=O)NCC(c1cccnc1)N1CCN(c2ccccc2)CC1` (stereo unspecified) yielded a survival of 99%.
For `Cc1ccc(CNC(=O)Cc2c(C(=O)O)c(C)cn2C)cc1`, the survival was 85%.
`COc1cccc(CNc2ncnc3c2nnn3C)c1` was tested, and the survival was 79%.
`COc1ccc(C(=O)Nc2ccc3nc(N4CCC(C)CC4)cc(C)c3c2)cc1` was tested, and the survival was 86%.
For `CCc1ccccc1NC(=O)CSc1nnc(-c2ccccc2)c(-c2ccccc2)n1`, the survival was 69%.
In the case of `COc1ccc(-c2cc3ccc(O)c(CN4CCCC4)c3oc2=O)cc1`, the survival was 124%.
`CCCCC(=O)OC1=C(C(=O)c2ccccc2)N(CC)S(=O)(=O)c2ccccc21` gave a survival of 71%.
`Cc1ccc(CNC(=O)c2cc(Sc3ccc(F)cc3F)nc3ccccc23)cc1` was tested, and the survival was 94%.
In the case of `Cc1cc(SCC(=O)NCc2ccccc2)nc(=O)[nH]1`, the survival was 70%.
With `COc1ccccc1NC(=O)c1c(NC(=O)Cc2ccccc2)sc2c1CCC(C(C)(C)C)C2` (stereo unspecified) the survival was 102%.
`CCn1c2ccccc2c2cc(CN3CCN(Cc4cc(OC)c(O)c(OC)c4)CC3)ccc21` gave a survival of 54%.
Work on `Cc1noc(-c2ccc(-c3noc(-c4ccc(F)cc4)n3)cc2)n1` yielded a survival of 64%.
For `Cc1ccc(Sc2c(C)nn(C(=O)COc3ccccc3)c2C)cc1`, the survival was 9% (active).
For `CCC(C)(C)n1nnnc1C(c1ccccc1OC)N1CCN(C(=O)c2ccco2)CC1` (stereo unspecified), the survival was 105%.
With `Cc1cccc(NC(=O)c2ccc(F)c(S(=O)(=O)N3CCC4(CC3)OCCO4)c2)c1` the survival was 71%.
`Cc1cccc(C(=O)N2CCc3cc(CNC(=O)c4cc5ccccc5[nH]4)ccc32)c1` was tested, and the survival was 72%.
`CCN1CCN(CCCNC(=O)c2cc3c(s2)-c2c(C)cccc2OC3)CC1` was tested, and the survival was 87%.
In the case of `COc1ccc(OCc2nc3ccccc3n2Cc2ccccc2Cl)cc1`, the survival was 72%.
Compound `CCOc1ccc(CN2CCN(C(=O)c3ccco3)CC2)cc1` has a survival of 103%.
`COc1ccc(-c2cc(C(=O)Nc3c(C)n(C)n(-c4ccccc4)c3=O)no2)cc1` showed a survival of 73%.
With `Cc1cccc(-c2nc(Cn3c(=O)cc(-c4ccccc4)c4c(C)nn(C)c43)c(C)o2)c1` the survival was -6% (active).
Work on `Cn1c(=O)cc(OCC(=O)NCc2ccc(F)cc2Cl)c2ccccc21` yielded a survival of 117%.
Work on `Cc1ccc2c(CNC3CCCC3)c(C(=O)O)n(Cc3ccc(F)cc3)c2c1` yielded a survival of 111%.
`CC(C(=O)NCc1ccccc1)n1ccc2cc(S(=O)(=O)N3CCCC3)ccc21` (stereo unspecified) was tested, and the survival was -3% (active).
`COc1ccc2c(c1)c1c(c(=O)n(-c3cccc(C)c3)c(=O)n1CC(=O)NCCC1=CCCCC1)n2C` gave a survival of 74%.
Work on `O=C(NCCCN1CCCCCC1)c1ccc2c(c1)sc1nc(-c3ccccc3)cn12` yielded a survival of 38%.
`CCCCN1C(=O)C(O)(CC(=O)c2ccc(C)cc2C)c2cc(Br)ccc21` (stereo unspecified) was tested, and the survival was 1% (active).
For `COCCn1c(CCC(=O)Nc2ccc(OC)c(OC)c2)nc2cccnc21`, the survival was 90%.
Compound `CC(C)c1ccc(OC(=O)c2cc(-c3ccc4c(c3)OCCO4)on2)cc1` has a survival of 46%.
